Measurements published in PMC6792352, “Limited Chemical Structural Diversity Found to Modulate Thyroid Hormone Receptor in the Tox21 Chemical Library” (Environmental Health Perspectives, 2019).
Structures can show the parent of a compound that is named as a salt.

system: thyroid hormone receptor (endogenous TRα and TRβ); set-up: species or system GH3-TRE-Luc (rat pituitary); GH3-TRE-Luc luciferase reporter, antagonist mode against 1 nM T3, loss of signal, qHTS; conditions: read-out: Average AC50 (uM) GH3-TRE-Antag, antagonist mode, 1 nM T3, no GH3 cytotoxicity hit

Row | SMILES | AC50
1 | CCOCN(C(=O)CCl)c1c(C)cccc1CC [Acetochlor] | 75.3 µM
2 | CCOC(=O)Oc1c(OC)cc(C(=O)O[C@@H]2C[C@@H]3CN4CCc5c([nH]c6cc(OC)ccc56)[C@H]4C[C@@H]3[C@H](C(=O)OC)[C@H]2OC)cc1OC [Syrosingopine] | 19 µM
3 | c1ccc2c(c1)Cc1ccccc1-2 [Fluorene] | 55.8 µM
4 | O=C(O)[C@@H]1[C@H](C(=O)O)[C@H]2CC[C@@H]1O2 [Endothal] | 77.2 µM
5 | CC(C)CC(=O)C1C(=O)c2ccccc2C1=O [2-Isovaleryl-1,3-indanedione] | 77.1 µM
6 | C[C@]12CC[C@@H]3c4ccc(O)cc4CC[C@H]3[C@@H]1CC[C@H]2O [17alpha-Estradiol] | 27 µM
7 | CCN(CCCCOC(=O)c1ccc(OC)c(OC)c1)C(C)Cc1ccc(OC)cc1 (centres unmarked) [Mebeverine hydrochloride] | 13.7 µM
8 | CCOC(=O)NCCOc1ccc(Oc2ccccc2)cc1 [Fenoxycarb] | 75.9 µM
9 | Cc1ccc2nc(-c3ccc(N)cc3)sc2c1S(=O)(=O)O | 45.2 µM
10 | CCCCC(CC)COC(=O)c1ccccc1C(=O)O (centres unmarked) [MEHP] | 70.2 µM
11 | CC(=O)[C@H]1CC[C@H]2[C@@H]3C=CC4=CC(=O)CC[C@@]4(C)[C@@H]3CC[C@]12C [Dydrogesterone] | 9.99 µM
12 | CC(C)[C@@H](C)/C=C/[C@@H](C)[C@H]1CC[C@H]2/C(=C/C=C3\C[C@@H](O)CC[C@@H]3C)CCC[C@]12C [Dihydrotachysterol] | 26.8 µM
13 | COC(=O)c1c(Cl)c(Cl)c(C(=O)OC)c(Cl)c1Cl [Chlorthal-dimethyl] | 72.5 µM
14 | C1COC(NC(C2CC2)C2CC2)=N1 [Rilmenidine] | 29.6 µM
15 | C=CC(=O)OCCOc1ccccc1 [2-Phenoxyethyl acrylate] | 47.8 µM
16 | CCCCCCCCCCCCCC(=O)O [Tetradecanoic acid] | 52.3 µM
17 | [O-][N+](=Nc1ccccc1)c1ccccc1 [Azoxybenzene] | > 50 µM
18 | COC(=O)NC(=S)Nc1ccccc1NC(=S)NC(=O)OC [Thiophanate-methyl] | 78.1 µM
19 | Cn1c(=O)c2[nH]c(Br)nc2n(C)c1=O [8-Bromotheophylline] | 24.8 µM
20 | C/C=C\C/C=C/CCCCCCCCOC(C)=O [(9E,12Z)-9,12-Tetradecadien-1-ol acetate] | 68.2 µM
21 | CC[C@H](C)COC(=O)/C=C/c1ccc(N=Cc2ccc(OC)cc2)cc1 [(+)-2-Methylbutyl-4-methoxybenzyladine-4'-aminocyannate] | 62 µM
22 | Cc1cc(C)c(/C=C2\C(=O)Nc3ccccc32)[nH]1 [SU-5416] | 18.1 µM
23 | c1csc(SSc2cccs2)c1 [2-Thienyl disulfide] | 57.5 µM
24 | O=P(c1ccccc1)(c1ccccc1)c1ccccc1 [Triphenylphosphine oxide] | 58.7 µM
25 | O=C1OC2(c3ccc(O)cc3Oc3cc(O)ccc32)c2ccccc21 [Fluorescein] | > 50 µM
26 | CC(CN1CC(=O)NC(=O)C1)N1CC(=O)NC(=O)C1 (centres unmarked) [ICRF-159] | 33.9 µM
